Assay results: PubChem BioAssay AID485317 (Broad Institute, 2010)
The whole screen tested about 290,000 compounds, of which about 11,000 (3.8%) were called active.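 Rule for the calls: active = mean replicate inhibition above about 79%, with every replicate also reaching it (limit read from the data); inconclusive = only one of the two criteria met; inactive = mean below limit and not every replicate reaching it.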 The sample as a whole holds a higher share of actives than the screen did.

Target: FAD-linked sulfhydryl oxidase ALR (Homo sapiens) (UniProt P55789)
Assay: ALR-catalysed DTT oxidation blockers – biochemical, H2O2 detection, HRP-luminol luminescence, single point, primary screen (AID 485317)
Conditions: purified ALR, stronger effect = higher value, concentration not given here

Chain of FAD-linked sulfhydryl oxidase ALR (Homo sapiens) (P55789 whole entry, looked up): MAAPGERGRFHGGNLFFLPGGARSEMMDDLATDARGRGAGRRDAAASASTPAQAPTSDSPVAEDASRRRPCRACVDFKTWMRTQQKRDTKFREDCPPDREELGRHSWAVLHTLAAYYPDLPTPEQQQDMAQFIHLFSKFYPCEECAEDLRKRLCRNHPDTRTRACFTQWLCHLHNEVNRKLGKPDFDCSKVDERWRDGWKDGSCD

With CCOc1ccc(S(=O)(=O)Nc2ccc(OC)nc2)cc1 as the molecule, how does the inhibition read?
Its inhibition is -0.795% (inactive).

For C/C(=N\Nc1ncc(Cl)cc1Cl)c1cccs1, which inhibition is on record?
The inhibition was 0.466% (inactive).

Which inhibition does the source give for COc1cc(C(=O)NC2CCN(C)CC2)ccc1Nc1ncc2c(n1)N(C1CCC(O)CC1)CCC(=O)N2C (stereo unspecified) here?
Its inhibition is -1.63% (inactive).

Which inhibition does the source give for CCOc1ccc2oc(C(=O)N(CC)CC(=O)Nc3ccc(NC(C)=O)cc3)c(C)c2c1 here?
The inhibition was -6.04% (inactive).

How did the inhibition turn out when O=[N+]([O-])c1cccc(S(=O)(=O)NCc2ccccn2)c1 was run?
The inhibition was -12.1% (inactive).

How did the inhibition turn out when CCCNC(=O)CCn1cc(-c2ccc(OC)cc2)nc1CCN was run?
The inhibition was 10.4% (inactive).

For COc1ccc(-c2nnc(SCc3cccnc3)o2)cc1, which inhibition is on record?
The inhibition was -15% (inactive).

With NCCN1CCN2C(=O)CN(C(=O)c3ccccc3)CC12 (stereo unspecified) as the molecule, how does the inhibition read?
Its inhibition is 1.22% (inactive).

Which inhibition does the source give for COc1ccc(NCc2nnc(SCc3ccccc3)n2-c2ccc(OC)cc2)cc1 here?
Its inhibition is 91.9% (active).

How did the inhibition turn out when COc1ccc(F)cc1S(=O)(=O)NCC(c1ccc2c(c1)OCO2)N1CCN(C)CC1 (stereo unspecified) was run?
The inhibition was -4.58% (inactive).

Which inhibition does the source give for CCOC(=O)/C=C/c1ccc(C(F)(F)F)cc1S(=O)(=O)NC(C)(C)C here?
The inhibition was 20.8% (inactive).

Cc1ccc(C(=O)Oc2coc(CSc3nnc(NC(=O)c4cccs4)s3)cc2=O)cc1C was tested. Which inhibition did it give?
The inhibition was 0.72% (inactive).

Which inhibition does the source give for CCCCOc1ccc(CSC(=N)N)cc1[N+](=O)[O-] here?
Its inhibition is 99.9% (active).

Which inhibition does the source give for CC1CCCC(NC(=O)c2cccc(N3CCCC3=O)c2)C1C (stereo unspecified) here?
Its inhibition is 0.109% (inactive).

With COc1ccccc1C(=O)Nc1ccccc1C(=O)Nc1ccccc1 as the molecule, how does the inhibition read?
Its inhibition is 4.88% (inactive).

How did the inhibition turn out when Cc1ccc(CNC(=O)c2ccc3c(c2)S(=O)(=O)c2ccccc2C3=O)cc1 was run?
The inhibition was -10.2% (inactive).

For Cc1ccc(-c2n[nH]c(=S)n2/N=C/c2cc3c(cc2[N+](=O)[O-])OCO3)cc1, which inhibition is on record?
Its inhibition is -5.58% (inactive).

For Cc1ccc(/C=N/NC(=O)CSc2ccccn2)o1, which inhibition is on record?
Its inhibition is 3.05% (inactive).

CSc1nsc(NC(=O)Nc2ccccc2)n1 was tested. Which inhibition did it give?
Its inhibition is 4.37% (inactive).

How did the inhibition turn out when CC(C)n1c(-c2cccs2)nc2ccccc21 was run?
Its inhibition is -15.2% (inactive).

C=CCC1(C(=O)N(C)Cc2ccccc2)CCN(C(=O)OC(C)(C)C)CC1 was tested. Which inhibition did it give?
Its inhibition is -25% (inactive).

How did the inhibition turn out when COC(=O)c1nc(NC(=O)c2ccccc2)n[nH]1 was run?
The inhibition was 97.4% (active).

For COc1cccc(C(O)Cc2nc3ccccc3n2C)c1OC (stereo unspecified), which inhibition is on record?
The inhibition was 2.27% (inactive).

How did the inhibition turn out when O=C(NCc1ccco1)/C(=C/c1cccc([N+](=O)[O-])c1)NC(=O)c1ccco1 was run?
Its inhibition is 69.6% (inactive).

How did the inhibition turn out when Cc1cccc(NC(=O)C2CCN(S(=O)(=O)c3cccc4cccnc34)CC2)c1 was run?
Its inhibition is 88.1% (active).

How did the inhibition turn out when COc1cc(OC)cc(C(=O)NC(C(=O)N2CCC2)C(C)C)c1 (stereo unspecified) was run?
The inhibition was 3.67% (inactive).

Cc1ccc(C)c2c1cc(C)c1nnc(SCC(=O)Nc3cccc(C(=O)O)c3)n12 was tested. Which inhibition did it give?
Its inhibition is 3.23% (inactive).

For O=C(N/N=C/c1cc(Br)c(O)c([N+](=O)[O-])c1)C(O)(c1ccccc1)c1ccccc1, which inhibition is on record?
The inhibition was 14% (inactive).

For COc1ccc(N2CCN(C(=O)CCNC(=O)c3ccc(Br)cc3)CC2)cc1, which inhibition is on record?
The inhibition was -0.657% (inactive).

Which inhibition does the source give for CCN(CC)C(=O)CSC(Nc1cccc(F)c1)=C(C#N)C#N here?
The inhibition was 98.8% (active).

Which inhibition does the source give for COc1ccc(-n2cc(CNC3CCOCC3)c(-c3cccc(F)c3)n2)cc1 here?
The inhibition was -7% (inactive).

How did the inhibition turn out when O=C(Nc1cccc(NC(=O)N2CCN(c3ccccc3)CC2)c1)N1CCN(c2ccccc2)CC1 was run?
Its inhibition is -1.81% (inactive).

How did the inhibition turn out when CC(C)C[C@H](NC(=O)N1CCn2c1nc1ccccc12)C(=O)NC1CC1 was run?
The inhibition was -10.7% (inactive).

How did the inhibition turn out when c1ccc(Nc2n[nH]nc2-c2ccccc2)cc1 was run?
The inhibition was 100% (active).

Which inhibition does the source give for COc1ccccc1CCNC(=O)C(=O)NCCC1CCCCN1S(=O)(=O)c1cccs1 (stereo unspecified) here?
The inhibition was -56.8% (inactive).

With COc1ccc(-c2ccc(CCC(=O)O)n2NC(=O)c2ccc(C(C)(C)C)cc2)cc1 as the molecule, how does the inhibition read?
The inhibition was 98.4% (active).

Which inhibition does the source give for O=C1CSC(c2ccccc2)N1c1nc(-c2ccc(Cl)cc2Cl)cs1 (stereo unspecified) here?
Its inhibition is -3% (inactive).

How did the inhibition turn out when O=C(O)CCC(=O)Nc1ccc(N2CCOCC2)cc1 was run?
Its inhibition is -4.54% (inactive).

CN(N)c1nc(N2CCCC2)nc(N2CCCC2)n1 was tested. Which inhibition did it give?
Its inhibition is -6.99% (inactive).

For CC1CN(C(=O)c2cc(COc3c(F)cccc3F)on2)CCN1C (stereo unspecified), which inhibition is on record?
Its inhibition is -3.41% (inactive).

Which inhibition does the source give for Cc1ccc(-c2nc(CS(=O)CC(=O)NC3CCCC3)c(C)o2)cc1 (stereo unspecified) here?
Its inhibition is 99.1% (active).

Which inhibition does the source give for O=C(NC(=S)Nc1ccc(NC(=O)c2cccs2)cc1)c1ccc([N+](=O)[O-])cc1 here?
Its inhibition is -3.61% (inactive).

Cc1cccn2cc(-c3cccc(S(=O)(=O)N4CCCCC4)c3)nc12 was tested. Which inhibition did it give?
Its inhibition is 90.9% (active).

Which inhibition does the source give for CCN(CC)c1ccc(NC(=O)CN2CCN(c3ccccn3)CC2)cc1 here?
Its inhibition is 99.3% (active).

With O=C(CSc1nc(C2CC2)nc2ccccc12)Nc1ccc2c(c1)OCCO2 as the molecule, how does the inhibition read?
The inhibition was 40.9% (inactive).

How did the inhibition turn out when CC(C)NC(=O)N1CCN(c2ccncc2S(=O)(=O)N2CCCCC2)CC1 was run?
The inhibition was -2.12% (inactive).

With CN(CC(=O)NC1CCN(Cc2ccccc2)CC1)S(=O)(=O)c1ccc(Cl)s1 as the molecule, how does the inhibition read?
The inhibition was -2.03% (inactive).

How did the inhibition turn out when CCOc1ccccc1NC(=O)Cc1cccs1 was run?
The inhibition was -14.8% (inactive).

How did the inhibition turn out when c1csc(-c2cn3c(n2)SCC3)c1 was run?
The inhibition was 92.3% (active).

With Nc1nnnn1CC(=O)N/N=C/c1ccc(-c2cccc(Cl)c2)o1 as the molecule, how does the inhibition read?
The inhibition was -10.4% (inactive).

O=C(Nc1ccc(F)c([N+](=O)[O-])c1)C1CCCO1 (stereo unspecified) was tested. Which inhibition did it give?
The inhibition was -26.1% (inactive).

Which inhibition does the source give for O=S(=O)(NCCS(=O)(=O)N1CCN(c2ccccc2)CC1)c1ccc(F)cc1 here?
Its inhibition is -11.7% (inactive).

CC(OC(=O)c1ccc(-n2cnnn2)cc1)C(=O)NCc1ccccc1 (stereo unspecified) was tested. Which inhibition did it give?
The inhibition was 0.686% (inactive).

Which inhibition does the source give for O=C(CN1CCN(c2ccccc2O)CC1)NC(=O)NCc1ccccc1 here?
The inhibition was 13.1% (inactive).

Which inhibition does the source give for COc1cc(/C=N/NC(=O)c2ccc(N3CCCC3=O)cc2)ccc1O here?
Its inhibition is 28% (inactive).

How did the inhibition turn out when CSc1ccccc1NC(=O)C(C)N1C(=O)c2ccccc2S1(=O)=O (stereo unspecified) was run?
Its inhibition is -4.05% (inactive).

With Cc1ccc(SCC(=O)Nc2nncs2)cc1 as the molecule, how does the inhibition read?
The inhibition was -6.08% (inactive).

COc1cc(C2C(C(=O)c3cccs3)=C(O)C(=O)N2CCN2CCOCC2)ccc1OCCC(C)C (stereo unspecified) was tested. Which inhibition did it give?
Its inhibition is -0.637% (inactive).

Which inhibition does the source give for O=C(NCc1ccccc1)c1ccc(CNc2c(N3CCCC3)c(=O)c2=O)cc1 here?
Its inhibition is -1.76% (inactive).

Which inhibition does the source give for CC1=C(C(=O)NC2CC(C)(C)Cc3c2cnn3-c2ccc(C)cc2)OCCO1 (stereo unspecified) here?
The inhibition was -16.8% (inactive).

O=C(Nc1c2c(nc3ccccc13)CCCC2)c1ccccc1Br was tested. Which inhibition did it give?
Its inhibition is -5.44% (inactive).

For Cc1nc2ccc(NC(=O)c3cccc(S(=O)(=O)N4CCOCC4)c3)cc2s1, which inhibition is on record?
Its inhibition is -4.99% (inactive).

Which inhibition does the source give for COc1ccccc1-c1c(C#N)c(N)nc2c1CCC2 here?
The inhibition was 0.706% (inactive).

For CC(NC(=O)COC(=O)CCC(=O)c1ccc(Cl)cc1)c1ccccc1 (stereo unspecified), which inhibition is on record?
The inhibition was -2.75% (inactive).

With Cc1nn(C)c(C)c1Sc1ccccc1N as the molecule, how does the inhibition read?
Its inhibition is 99.2% (active).

How did the inhibition turn out when CC(=O)Nc1ccc(NC(=O)C(C)OC(=O)C2CC(=O)N(CCc3ccccc3)C2)cc1 (stereo unspecified) was run?
Its inhibition is -1.82% (inactive).

With C=CC[C@@H](CC(=O)N[C@@H](CO)Cc1ccccc1)C(=O)N[C@H](COC(=O)[C@H](CC=C)CC(=O)OC(C)(C)C)Cc1ccccc1 as the molecule, how does the inhibition read?
The inhibition was 0.393% (inactive).

How did the inhibition turn out when Cc1cccc(-c2nc(Nc3ccc(O)cc3)c3ccccc3n2)c1 was run?
The inhibition was 6.09% (inactive).

For Cn1nnnc1SCC(=O)Nc1sccc1C(N)=O, which inhibition is on record?
The inhibition was 23.5% (inactive).

How did the inhibition turn out when Cc1ccccc1NC(=O)Nc1ccccc1N1CCCCC1 was run?
Its inhibition is -4.73% (inactive).

COc1ccc(/C=N/Nc2nc3ccccc3o2)cc1OC was tested. Which inhibition did it give?
Its inhibition is -12.6% (inactive).

For Cc1ccccc1NC(=O)CSC1=NCCN1, which inhibition is on record?
The inhibition was 99.1% (active).

With CSc1ncccc1C(=O)NCC(c1ccco1)N1CCCCC1 (stereo unspecified) as the molecule, how does the inhibition read?
The inhibition was -3.83% (inactive).

How did the inhibition turn out when CCOc1ccc(CCNC(=O)COC(=O)C2CCN(c3ccc(C(F)(F)F)cn3)CC2)cc1OCC was run?
Its inhibition is 0.148% (inactive).

O=C(c1ccc(F)c(S(=O)(=O)N2CCOCC2)c1)N(CCc1ccccc1)Cc1ccccc1 was tested. Which inhibition did it give?
The inhibition was -7.64% (inactive).

For O=C(COc1ccccc1Cl)N1N=C(c2cccs2)CC1c1ccco1 (stereo unspecified), which inhibition is on record?
The inhibition was 12.6% (inactive).

Which inhibition does the source give for O=S(=O)(c1cccc(-c2nnc3n2CCCCC3)c1)N1CCOCC1 here?
Its inhibition is -3.91% (inactive).

Which inhibition does the source give for CCn1c(SCC(=O)Nc2ccc(S(=O)(=O)Nc3onc(C)c3C)cc2)nnc1-c1ccccc1 here?
The inhibition was 53.3% (inactive).

Which inhibition does the source give for C=CCn1c(SCC(=O)NC(=O)Cc2ccccc2)nc2ccccc2c1=O here?
The inhibition was -2.51% (inactive).

How did the inhibition turn out when COC(=O)c1sc(-c2ccc(C(C)(C)C)cc2)cc1NC(=O)/C=C/C(=O)O was run?
Its inhibition is 98.3% (active).

For O=C1C=C(c2ccccc2)CCC1, which inhibition is on record?
Its inhibition is 0.158% (inactive).

How did the inhibition turn out when O=C(Nc1ccc(F)cc1)N1CCCC(c2nc3c(nnn3Cc3ccccc3Cl)c(=O)[nH]2)C1 (stereo unspecified) was run?
The inhibition was -24.5% (inactive).

For COc1ccc2c(c1)C(=O)Nc1cc(Cl)ccc1N2, which inhibition is on record?
The inhibition was 87.7% (active).

With Cc1cccc(C(=O)N[C@H](C(=O)NCc2cccs2)C(C)C)c1 as the molecule, how does the inhibition read?
The inhibition was 0.403% (inactive).

For COc1ccc(-c2c(-c3cc(OC)cc(OC)c3)n(C)c3ccc(-c4ccn[nH]4)cc23)cc1, which inhibition is on record?
The inhibition was -7.81% (inactive).

How did the inhibition turn out when CCC(CC)NC(=O)/C=C/c1cccc([N+](=O)[O-])c1 was run?
The inhibition was -3% (inactive).
